Source: PubChem BioAssay
BAZ2B inh = blocks human BAZ2B; Q9UIF8; AlphaScreen BAZ2B-H3K14Ac peptide displacement; Potency, µM (series often up to 114 µM), for inactives: at the highest dose activity change, negative = inhibition, hits mostly inhibitors; actives 4.4% (n = 360,000); note: % is set by controls: 0 for no effect and ±100 for the full control effect; nearly all actives have a fitted effect of over 60% in size
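AlphaScreen displacement: compounds (up to 110uM) incubated 30 min at room temperature with a preformed 50 nM BAZ2B/50 nM biotinylated H3K14Ac peptide complex in PBS pH 7.4 with Tween-20. Donor and acceptor beads at 10 ug/mL final added, 20 min light-protected before reading.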
HP1b binding inh = HP1-beta chromodomain-methylated histone interaction inhibition. AID 540317. P83916. actives 0.56% (n = 390,000). AlphaScreen HP1-beta / biotin-H3K9me3 peptide binding. Potency, µM (top dose mostly 114 µM), for the others: at the top dose activity change, negative = inhibition, actives largely listed as inhibitors; note: nearly all actives have a fitted effect of over 70% in size
Target sequence (P83916 whole entry, looked up): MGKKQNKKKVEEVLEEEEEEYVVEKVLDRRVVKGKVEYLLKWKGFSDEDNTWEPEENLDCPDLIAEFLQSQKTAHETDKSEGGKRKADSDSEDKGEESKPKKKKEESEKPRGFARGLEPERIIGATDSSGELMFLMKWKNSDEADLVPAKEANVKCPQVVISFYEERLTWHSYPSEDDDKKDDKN
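Compound inhibition of the preformed complex between 50 nM HP1-beta and 50 nM biotinylated H3K9me3 peptide was read by AlphaScreen. Buffer was PBS pH 7.4 with 0.01% Tween-20. Incubations ran 30 min at room temperature, with 10 ug/mL donor/acceptor beads.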
G9a block = blocks human histone lysine methyltransferase G9a; G9a H3K9 monomethylation, AlphaScreen, 2 h; Potency, µM (doses to about 102 µM), for the others: at the top dose activity, negative = inhibition, hits mostly inhibitors; Q96KQ7; actives 8.8% (n = 350,000); note: % is set by controls: 0 for no effect and ±100 for the full control effect; nearly all actives have a fitted effect of over 75% in size
Target sequence (Q96KQ7 913-1193 limits assumed): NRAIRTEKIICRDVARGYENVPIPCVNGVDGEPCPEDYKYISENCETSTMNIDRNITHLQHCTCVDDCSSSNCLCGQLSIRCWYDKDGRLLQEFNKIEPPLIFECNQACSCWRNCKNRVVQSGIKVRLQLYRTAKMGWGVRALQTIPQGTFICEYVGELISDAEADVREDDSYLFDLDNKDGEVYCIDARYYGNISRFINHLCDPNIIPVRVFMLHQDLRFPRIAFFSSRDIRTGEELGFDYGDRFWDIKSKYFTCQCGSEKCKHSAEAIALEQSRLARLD
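Quantitative HTS format: methyltransferase activity on a biotin-tagged H3K9 peptide is measured by AlphaScreen, using a rabbit anti-monomethyl-H3K9 antibody with streptavidin donor and anti-IgG acceptor beads. Final levels are 20 nM enzyme, 500 nM peptide, 20 uM SAM; 2 h RT.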
Sfp inh = blocks B. subtilis Sfp PPTase activity. Q9F4F7. Potency, µM, inactives show largest response in the series, negative = inhibition, most hits filed as inhibitors. actives 3.5% (n = 310,000). Biochemical Sfp PPTase activity, qHTS. AID 1490;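 note: the enzyme is Sfp with the accession as filed and its product quenches rhodamine fluorescence; 0% = enzyme reaction without inhibitor and -100% = no enzyme wells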
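Compounds were incubated with enzyme (final 15 nM) for 15 min at room temperature before substrate addition started the reaction. Fluorescence at 525 nm excitation, 598 nm emission was recorded immediately and after 30 minutes.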
JMJD2A Tudor inh = inhibitors of human JMJD2A Tudor domain; AlphaScreen JMJD2A-Tudor / H3K4me3 peptide binding; O75164; Potency, µM (doses to about 114 µM), without a hit: at the highest dose activity change, negative = inhibition, actives largely listed as inhibitors; actives 4.4% (n = 390,000); note: % is set by controls: 0 for no effect and ±100 for the full control effect; nearly all actives have a fitted effect of over 50% in size
L3MBTL1 block = L3MBTL1 (human) inhibition | Q9Y468 | AlphaScreen L3MBTL1–H3K9me1 peptide binding | Potency, µM (highest dose often 57.1 µM), without a hit: top-dose activity, negative = inhibition, usual class: inhibitors | actives 0.66% (n = 230,000); note: % is set by controls: 0 for no effect and ±100 for the full control effect; nearly all actives have a fitted effect of over 60% in size
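L3MBTL1 (50 nM) pre-complexed 30 min with biotinylated H3(1-15)K9me1 peptide (75 nM), then compounds added for 30 min at room temperature; AlphaScreen streptavidin donor/nickel chelate acceptor beads (10 ug/mL final) read after 30 min dark incubation.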
Active calls of the source: *; ! = a repeat was not active; [ ] = remark or other dose. A selection: hits, their analogues and other compounds. The true share with any hit is near 12%. Calls come from the whole dose curve; as a rule, active = well fitted curve in the direction sought with a large enough effect; inconclusive = small, poorly fitted or top-dose-only effect, or another doubt; inactive = no such curve, though single readings can be large; an effect the other way counts as inactive or inconclusive. Potency is the fitted concentration of half-maximal effect.

O=C(COc1ccccc1Cl)Nc1cccc(S(=O)(=O)NC2=NCCCCC2)c1 was read as BAZ2B inh -1.4%, HP1b binding inh 26.3%, G9a block 50.1µM*, JMJD2A Tudor inh -17.2% and L3MBTL1 block 0.7%.
`CCn1cc(C(=O)NCC(OC)OC)c(=O)c2cc(S(=O)(=O)N3CCC(C)CC3)ccc21` gave BAZ2B inh -5.5%, HP1b binding inh 160.8%, Sfp inh -0.4% and JMJD2A Tudor inh 101.6%.
COc1ccc2[nH]c3c(N4CCN(Cc5ccc6c(c5)OCO6)CC4)ncnc3c2c1 was read as BAZ2B inh 50.1µM*, HP1b binding inh -25.4%, G9a block 50.1µM*, Sfp inh -5.0%, JMJD2A Tudor inh inconclusive and L3MBTL1 block -3.5%.
Screening COc1ccc(N2CCN(C(c3ccccc3)c3nnnn3Cc3ccccc3)CC2)cc1 (configuration not stated) returned HP1b binding inh -6.6% and JMJD2A Tudor inh inconclusive.
Screening CCOc1cc(C(=O)Nc2cc3c(cc2N2CCCC2)n(C)c(=O)c(=O)n3C)cc(OCC)c1OCC returned BAZ2B inh -20.8%, HP1b binding inh 25.2%, G9a block 10µM* and JMJD2A Tudor inh -21.9%.
For Cc1cccc(NC(=O)C2CCCN(S(=O)(=O)c3c(C)n[nH]c3C)C2)c1 (configuration not stated) the results were HP1b binding inh 52.1%, G9a block 29.4%[59 µM] and JMJD2A Tudor inh -1.0%.
O=C(NCc1ccccc1)C1CCCN(C(=O)NCc2ccccc2)C1 (configuration not stated) was read as BAZ2B inh 10.3%, HP1b binding inh 2.5%, G9a block -15.2%, Sfp inh 2.4% and JMJD2A Tudor inh -19.9%.
Screening O=C1SCCN1N=Cc1ccc([N+](=O)[O-])o1 returned HP1b binding inh 18.0%[57 µM] and JMJD2A Tudor inh -0.7%.
`COc1cccc([C@@H]2Oc3ccc(Br)cc3C(=O)[C@H]2OC(=O)Nc2ccc(OC(F)F)cc2)c1` gave Sfp inh -10.8%.
COC(=O)c1ccccc1CSc1nsc(/C=C/N(C)C)c1C#N was read as BAZ2B inh 44.7µM*, HP1b binding inh inconclusive, G9a block -0.3%[2.33 µM], Sfp inh 15.8µM* and JMJD2A Tudor inh 50.1µM*.
O=C(Oc1cccc(F)c1)c1ccc2c(=O)n3c(nc2c1)CCC3 was read as BAZ2B inh -3.4%, HP1b binding inh 51.1%, G9a block inconclusive, JMJD2A Tudor inh -11.4% and L3MBTL1 block -2.4%.
CN1Cc2c(N)cccc2C(c2ccccc2)C1 (configuration not stated) was read as BAZ2B inh 0.3%, HP1b binding inh 41.3%, G9a block 14.1µM*!, Sfp inh -4.9%, JMJD2A Tudor inh -20.7% and L3MBTL1 block -8.0%.
CCCCNc1c(-c2cccc(-c3ccc(OC)cc3)c2)nc2ccc(C)cn12 was read as BAZ2B inh 44.7µM*, HP1b binding inh -13.6%, G9a block 10.2%[2.33 µM], JMJD2A Tudor inh 25.1µM* and L3MBTL1 block -23.0%.
COc1ccc(Nc2nc3ccc(OC)cc3s2)cc1 was read as BAZ2B inh 56.2µM*, HP1b binding inh -27.1%, G9a block 39.8µM*, Sfp inh -9.7%, JMJD2A Tudor inh inconclusive and L3MBTL1 block -21.4%.
Cn1c(C(=O)NCc2ccco2)cc2c(=O)[nH]c3ccccc3c21 was read as BAZ2B inh -7.7%, HP1b binding inh 46.9%, G9a block -0.7%[59 µM], Sfp inh 7.0%, JMJD2A Tudor inh 100µM* and L3MBTL1 block -3.4%.
Screening Cc1cccc(/C=N/NC(=O)Cn2nc(C)cc2C)n1 returned BAZ2B inh -0.7%, HP1b binding inh 18.0%, G9a block -23.8%[59 µM], Sfp inh inconclusive, JMJD2A Tudor inh inconclusive and L3MBTL1 block 15.4%.
